An excerpt weighted towards active compounds, which were near 2% of everything screened.
M1 PAM parental: nonselective calcium activators in parental CHO-K1 cells, primary screen, counter-screen for M1 PAM project, cell-based, Fluo-8 calcium fluorescence, full deck, 1536-well | activation, % at 3 µM | ATP EC20; 0% at ATP EC20, 100% at ATP max | AID 602247, 2012 | 360,000 compounds, 0.02% hits;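 active means activation above the run cutoff, the mean activation of all test compounds plus 3 SD, cut at about 40% in these data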;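 further: peak over basal fluorescence ratio in a 140 s read after ATP addition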
M4 PAM: human M4 muscarinic receptor positive allosteric modulators, primary screen, CHO-K1 cells, Fluo-8 calcium fluorescence; 360,000 compounds, 0.4% hits; CHO-K1 hM4/Gqi5, ACh EC20; 0% = ACh EC20, 100% = maximal ACh; activation, % at 3 µM; AID 624126, 2012; Muscarinic acetylcholine receptor M4 (Homo sapiens), P08173;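 active means activation above its plate's cutoff, the mean activation of sample wells plus 3 SD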
Target sequence (P08173 whole entry, looked up): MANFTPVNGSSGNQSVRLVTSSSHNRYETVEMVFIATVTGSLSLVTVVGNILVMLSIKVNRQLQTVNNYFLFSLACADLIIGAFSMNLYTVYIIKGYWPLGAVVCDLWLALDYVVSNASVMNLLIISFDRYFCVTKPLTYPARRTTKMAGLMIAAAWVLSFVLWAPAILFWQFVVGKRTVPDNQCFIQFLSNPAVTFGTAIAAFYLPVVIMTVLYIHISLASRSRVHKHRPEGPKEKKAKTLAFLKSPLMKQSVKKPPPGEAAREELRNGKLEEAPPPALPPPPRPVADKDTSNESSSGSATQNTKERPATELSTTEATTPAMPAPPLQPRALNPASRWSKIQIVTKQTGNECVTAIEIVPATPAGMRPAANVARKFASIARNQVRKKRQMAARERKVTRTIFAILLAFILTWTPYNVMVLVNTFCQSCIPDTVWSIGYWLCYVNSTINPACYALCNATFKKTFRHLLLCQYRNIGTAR
CHO-K1 Ca antag: nonselective inhibitor or artifact in parental CHO-K1 cells; ATP-induced calcium, Fluo-8 fluorescence; inhibition, % at 3 µM; 360,000 compounds, 0.6% hits;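 active means inhibition above a per-plate cutoff, the plate's mean sample inhibition plus 3 SD, cut at about 24% in these data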
CHRM4 agonist: human M4 muscarinic receptor agonists, primary screen, CHO-K1 cells, Fluo-8 calcium fluorescence. activation, % at 3 µM. CHO-K1 hM4/Gqi5; vehicle 0%, full acetylcholine response 100%. 360,000 compounds, 0.14% hits. Muscarinic acetylcholine receptor M4 (Homo sapiens), P08173;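 active means activation above the run mean over all test wells plus 3 SD, cut at about 32% in these data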;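 further: peak over basal fluorescence ratio per well then scaled between controls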
M4 antag: human M4 muscarinic receptor antagonists, primary screen, CHO cells, Fluo-8 calcium fluorescence. Muscarinic acetylcholine receptor M4 (Homo sapiens), P08173. CHO-hM4 cells, ACh EC80. inhibition, % at 3 µM. 360,000 compounds, 0.73% hits;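 active means inhibition above its plate's cutoff, the mean inhibition of sample wells plus 3 SD, cut at about 27% in these data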
CHO-K1 Ca ag: counter-screen for M1 agonists: effect in parental CHO-K1 cells | AID 602248, 2012 | 360,000 compounds, 0.48% hits | activation, % at 3 µM | Fluo-8 calcium fluorescence; scaled to maximal ATP response, vehicle zero; in the data active means activation above about 15%;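 further: untransfected CHO-K1 host cells lacking M1 receptor as counterscreen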
Hits are given with their value; - = inactive; . = not tested or not shown.

SMILES	M1 PAM parental	M4 PAM	CHO-K1 Ca antag	CHRM4 agonist	M4 antag	CHO-K1 Ca ag
CC(=O)OC1c2ccccc2C(=O)N1Cc1ccccc1Cl (centres undefined)	-	-	-	-	34	-
CCCC1(CCC)NC(=O)N(CC(=O)Nc2ccc(Cl)c(S(=O)(=O)N3CCOCC3)c2)C1=O	-	-	-	-	-	-
Clc1ccc(OCCN2CCN(c3ncnc4sccc34)CC2)cc1	-	-	34	-	35	-
Cc1noc(C)c1COc1ccccc1C(=O)NC(C)c1ccc(F)cc1 (centres undefined)	-	-	-	-	-	-
O=c1[nH][nH]c(-c2ccccc2)c1C=Nc1ccc(F)cc1F	-	21	-	-	-	-
Cc1cccc(C)c1NC(=O)COC(=O)c1c2c(nc3ccccc13)/C(=C\c1ccc3c(c1)OCO3)CCC2	-	-	28	88	37	41
O=C(CN1C(=O)NC2(CCCC2)C1=O)NCc1ccccc1	-	-	-	-	-	-
CC(C)N(CC#CCC(O)(c1ccccc1)C1CCCC1)CCO (centres undefined)	-	-	-	-	-	-
Cc1nc(-c2cc(-c3nc(-c4ccc(C(C)(C)C)cc4)no3)no2)cs1	-	-	-	-	28	-
CC1=C(C(=O)OCCC#N)C(c2cc3c(cc2Br)OCO3)NC(=O)N1 (centres undefined)	-	-	-	-	-	-
CCOC(=O)C(C(=O)OCC)c1cc(Br)c2noc3c2c1C(=O)c1ccccc1-3	-	-	-	-	54	-
CNc1nc2c(c(=O)[nH]c(=O)n2C)n1CCCc1ccccc1	-	-	-	-	-	-
Cc1cccc(NC(=O)c2oc3ccc(S(=O)(=O)N4CCOCC4)cc3c2C)c1C	-	-	-	-	29	-
CCOC(=O)C1c2cccc(O)c2CCN1C(C)=O (centres undefined)	-	-	-	-	-	-
Cc1cccc2cc3c(N)c(C(=O)Nc4ccc(N5CCOCC5)cc4)sc3nc12	-	-	-	-	-	-
C=CCn1c(C)cc(C(=O)CSc2nc3ccccc3[nH]2)c1C	-	-	-	-	29	18
Cc1ccc(CCNC(=O)c2cccc(NC3=NC4CS(=O)(=O)CC4S3)c2)cc1 (centres undefined)	-	-	-	-	-	-
COc1cc(C2C(C#N)=C(N)Oc3c2oc(CO)cc3=O)ccc1OC(C)C (centres undefined)	-	-	-	-	-	-
CN(C)C(=O)CSc1nc2ccccc2n1Cc1ccccc1	-	-	-	-	-	-
CCc1ccc(OCC(=O)Nc2ccc(-c3cc4ccccc4oc3=O)c(OC)c2)cc1	-	-	26.2	-	-	-
O=C1C(CCCNC(=S)NCc2ccccc2)NC(=S)N1Cc1ccccc1 (centres undefined)	-	-	-	-	-	19
CC1(C(=O)Nc2ccc3nc[nH]c3c2)CCN1C(=O)C1(c2ccccc2)CCCC1 (centres undefined)	-	-	-	-	-	-
O=C(NCCN1CCOCC1)c1ccc2c(c1)N(Cc1ccccc1)C(=O)CS2	-	-	-	-	37	-
COc1ccc(CNC(=O)CN(C2CCCCC2)S(C)(=O)=O)cc1	-	26.0	-	-	-	-
O=C(CCc1ccccc1)NC(=S)Nc1ccc2c(c1)C(=O)OC2	-	-	-	-	-	16
SMILES	M1 PAM parental	M4 PAM	CHO-K1 Ca antag	CHRM4 agonist	M4 antag	CHO-K1 Ca ag
CN(C)c1cc2c(c(N(C)C)c1)C(=O)c1ccccc1C2=O	-	19.8	-	-	-	-
CCNC(=O)C/C(C)=N/NC(=O)C12CC3CC(CC(C3)C1)C2	-	-	24	-	-	-
COc1cc2c(cc1OC)[C@@H](NC(=O)C(C)C)[C@H](OCc1ccccc1)C2	-	-	-	-	-	-
Cn1c(SCC(=O)Nc2ccc3nc(SCC(=O)NC4CC4)sc3c2)nnc1-c1ccccc1	-	-	-	-	-	-
CN(C)CCNc1nc(-c2ccccc2)nnc1C(F)(F)F	-	-	45.6	-	-	-
CN(C)C(=O)C[C@@H]1C=C[C@@H](NC(=O)C2CCC2)[C@@H](CO)O1	.	-	.	-	-	.
N#C/C(=C\c1ccco1)C(=O)NCc1ccccc1	-	-	-	-	-	-
Cc1ccc(-c2nn3nnnc3c3ccccc23)cc1C	-	38.6	-	-	-	-
CCOC(=O)C1CCN(S(=O)(=O)c2ccc3[nH]c4c(c3c2)CCCC4)CC1	-	-	-	-	-	16
CC1CN(C(=O)c2cc(-c3ccncc3)nc3ccccc23)CC(C)O1 (centres undefined)	-	23	-	-	-	-
Cc1ccc(NC(=O)CSc2ncn[nH]2)cc1	-	-	-	-	-	19
Cc1cccc(C)c1NC(=O)CN(C)C(C)C(=O)Nc1ccccc1-c1ccccc1 (centres undefined)	-	-	-	-	-	-
Cc1cc(O)c(C(=O)/C=C/c2ccccc2Br)c(=O)o1	-	-	-	-	-	18
CC(C)CC(=O)NC(Nc1ccccc1F)C(Cl)(Cl)Cl (centres undefined)	-	-	-	-	-	-
CC[N+](CC)(CC)CCC(O)(c1ccccc1)C1CCCCC1 (centres undefined)	-	-	-	-	99	-
O=C(Nc1ccccc1N1CCOCC1)c1cc(-c2ccco2)nc2ccccc12	-	-	-	-	34.6	-
Cc1cc(O)c(C(=O)/C=C/c2ccccc2)c(=O)o1	-	-	-	-	-	-
CC(=O)N1CCCC(C)(C(=O)Nc2ccc3oc(C)nc3c2)C1 (centres undefined)	-	-	26.8	-	-	-
O=C(Nc1ccccc1N1CCCC1)c1ccc(Cl)cc1Cl	-	-	-	-	-	-
Cc1ccc(N(C)S(=O)(=O)c2cccc(C(=O)OCC(=O)c3c(N)n(C)c(=O)n(C)c3=O)c2)cc1	-	-	-	-	30	-
C(=C\c1ccccc1)/CN1CCN(C(c2cccc3ccccc23)c2nnnn2C2CCCC2)CC1 (centres undefined)	-	-	-	-	96.5	-
